Source: the supplement of paper PMC5641865, “A screen for kinase inhibitors identifies antimicrobial imidazopyridine aminofurazans as specific inhibitors of the Listeria monocytogenes PASTA kinase PrkA” (The Journal of Biological Chemistry, 2017)
Values joined by “and” are separate entries in the source; they are usually repeats but may differ in a detail not shown here. Equal entries are not always repeated. ± gives the standard deviation of the averaged measurements.
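Note: End-point A600 read in BHI broth at 37 °C with 2% DMSO, inhibition computed as (1 − OD with compound plus ceftriaxone ÷ OD with ceftriaxone only) × 100.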

These molecules were tested on Listeria monocytogenes 10403S (assay: growth inhibition relative to ceftriaxone-alone control; higher = stronger potentiation of ceftriaxone growth inhibition). Details: 10 µM; ceftriaxone 1 ug/ml; 12 h.
For `Cc1cn(-c2cc(NC(=O)c3ccc(C)c(Nc4nccc(-c5cccnc5)n4)c3)cc(C(F)(F)F)c2)cn1` [Nilotinib (AMN-107)], the growth inhibition was 46.8 ± 3.8%. Molecule `Cc1cc(C(C)Nc2ccccc2)c2nc(N3CCOCC3)cc(=O)n2c1` (centres undefined) has a growth inhibition of 24.3 ± 9.5%. `C[S+]([O-])c1ccc(-c2nc(-c3ccc(F)cc3)c(-c3ccncc3)[nH]2)cc1` (centres undefined) was tested, and the growth inhibition was 28.4 ± 26%. `CN(C)CCNC(=O)Nc1ccc(N(C)c2ccnc(Nc3ccc(CS(C)(=O)=O)cc3)n2)cc1` was tested, and the growth inhibition was -2.69 ± 2%. In the case of `O=C1Nc2ccccc2/C1=C/Nc1ccc(-n2cncn2)cc1`, the growth inhibition is reported as 0.116 ± 3.5%. For `CC1=C(C(=O)Nc2ccc3[nH]nc(C)c3c2)C(c2ccc(C(F)(F)F)cc2)CC(=O)N1` (centres undefined), the growth inhibition was -1.71 ± 13%. Molecule `Cc1cc(Cl)cc2c1NC(=O)C2=NNc1ccc(S(N)(=O)=O)cc1` has a growth inhibition of -9.29 ± 7.3%. In the case of `Cc1ccc(NC(=O)c2ccoc2)cc1-c1ccc(C(=O)NCC2CC2)cc1`, the growth inhibition is reported as 16.8 ± 3.1%. In the case of `CCS(=O)(=O)N1CC(CC#N)(n2cc(-c3ncnc4[nH]ccc34)cn2)C1`, the growth inhibition is reported as 20.4 ± 0.71%. `Cc1cc2c(F)c(Oc3ncnn4cc(OC[C@@H](C)OC(=O)[C@H](C)N)c(C)c34)ccc2[nH]1` was tested, and the growth inhibition was 100.2 ± 0.95%. `Cc1cc(Nc2cc(N3CCN(C)CC3)nc(/C=C/c3ccccc3)n2)n[nH]1` showed a growth inhibition of 85.7 ± 18%. In the case of `c1ccc(Nc2ncc(-c3ccccc3)o2)cc1`, the growth inhibition is reported as 2.45 ± 0.39%. `NS(=O)(=O)c1ccc(N/N=C2\C(=O)Nc3ccc4ncccc4c32)cc1` was tested, and the growth inhibition was -6.48 ± 3.8%. With `CS(=O)(=O)CCNCc1coc(-c2ccc3ncnc(Nc4ccc(OCc5ccccc5)cc4)c3c2)c1` the growth inhibition was 4.98 ± 4.3%. Molecule `COc1cc2c(cc1Nc1nc(Nc3ccsc3C(N)=O)c3cc[nH]c3n1)N(C(=O)CN(C)C)CCC2(C)C` has a growth inhibition of -4.89 ± 0.71%. Work on `Cc1ccc(O)cc1Nc1ccnc2ccc(S(C)(=O)=O)cc12` yielded a growth inhibition of -11.4 ± 13%. `C=CC(=O)Nc1cccc(Oc2nc(Nc3ccc(N4CCN(C)CC4)cc3OC)ncc2Cl)c1` showed a growth inhibition of -1.74 ± 9.7%. `CCn1c(-c2nonc2N)nc2c(C#CC(C)(C)O)ncc(OC3CCNCC3)c21` was tested, and the growth inhibition was 77 ± 1.4%. Work on `Clc1ccc(-c2nn3ncccc3c2-c2ccnc(Nc3ccccc3)n2)cc1` yielded a growth inhibition of -7.12 ± 3.8%. Molecule `COc1cc2ncn(-c3cc(OCCc4ccccc4)c(C(N)=O)s3)c2cc1OC` has a growth inhibition of -4.76 ± 1.4%. With `COc1ccc(-c2cc3c(C)nc(N)nc3n([C@H]3CC[C@H](OCCO)CC3)c2=O)cn1` the growth inhibition was 12.2 ± 9.5%. With `Nc1nonc1-c1nc2cnccc2n1C1CC1` the growth inhibition was -9.63 ± 4.1%. In the case of `CNC(=O)c1cncc(/C=C/c2c(Cl)cccc2Cl)c1`, the growth inhibition is reported as -4.82 ± 4.5%. In the case of `COc1cc(C=NNc2ncnc3c2cnn3-c2ccccc2)ccc1O`, the growth inhibition is reported as 3.9 ± 5.4%. `Cc1ccc(NC(=O)CC2CC2)cc1-c1ccc(C(=O)NCC2CC2)cc1` was tested, and the growth inhibition was -0.462 ± 0.33%. Molecule `Nc1nc(N)c2nc(-c3cccc(O)c3)c(-c3cccc(O)c3)nc2n1` has a growth inhibition of 63 ± 19%. For `O=c1c(O)c(-c2ccc(O)c(O)c2)oc2cc(O)cc(O)c12` [Quercetin (Sophoretin)], the growth inhibition was 20.4 ± 13%. With `C[C@]1(O)C[C@@H](c2nc(-c3ccc4ccc(-c5ccccc5)nc4c3)c3c(N)nccn32)C1` [Linsitinib (OSI-906)] the growth inhibition was 56.8 ± 25%. Molecule `O=C(NCc1ccccc1)c1csc(Nc2ccncn2)n1` [Thiazovivin] has a growth inhibition of 5.95 ± 11%. `C#Cc1cccc(Nc2ncnc3cc(OCCOC)c(OCCO)cc23)c1` was tested, and the growth inhibition was 19.2% and 5.86%. `NS(=O)(=O)c1ccc(Nc2cc(-c3cccc(O)c3)n[nH]2)cc1` gave a growth inhibition of 10.9 ± 3.9%. Molecule `O=C1Nc2ccc(I)cc2C1=Cc1cc(Br)c(O)c(Br)c1` has a growth inhibition of 36.9 ± 6%. `COc1cccc(-c2c[nH]c3c(N/N=C/c4ccncc4)ncnc23)c1` showed a growth inhibition of -10.6 ± 14%. With `NC(=O)c1cccc(Nc2nccc(Nc3cccc4[nH]ncc34)n2)c1` the growth inhibition was 0.727 ± 1.3%. Work on `N#Cc1c(O)c2c(-c3ccc(-c4ccccc4O)cc3)csc2[nH]c1=O` yielded a growth inhibition of 40.8 ± 15%. `O=C1Nc2ccccc2C1=C1CCc2cc(O)ccc21` showed a growth inhibition of 7.57 ± 3.2%. `CN(C)Cc1cccc(N=C(c2ccccc2)c2c(O)[nH]c3cc(C(=O)N(C)C)ccc23)c1` showed a growth inhibition of 26.5 ± 1.6%. With `Cc1cc(O)cc(C)c1/C=C/c1cncc(C(N)=O)c1` the growth inhibition was -0.223 ± 2.4%. `O=C1NC(=O)[C@@H](c2cn3c4c(cccc24)CCC3)[C@@H]1c1c[nH]c2ccccc12` [ARQ 197 (Tivantinib)] gave a growth inhibition of 63.3 ± 38%.
